Screening results from PubChem BioAssay.
The entries come from a sample that favours hits as a whole.
SARS PLP yeast: qHTS of Yeast-based Assay for SARS-CoV PLP; S. cerevisiae expressing SARS-CoV PLpro, growth rescue; Potency, µM (top dose mostly 32.9 µM), without a hit: top-dose activity, positive = growth rescue, usual class: activators; 330,000 compounds, 0.19% hits; AID 485353, 2010; also: potency is read from the fitted curve at half-maximal effect; 0% is about no effect; nearly all actives have a fitted effect of over 55% in size
Shiga inhibitor: A qHTS for Small Molecule Inhibitors of Shiga Toxin; 290,000 compounds, 9.2% hits; inhibition, % at 38.7 µM; Vero cells, Shiga toxin protein synthesis inhibition reporter; in the data active = inhibition mostly above about 28%, no sharp cut-off; inactive = mostly below about 43%; also: 0% is about no effect
NS1 inh: qHTS Assay for Inhibitors of Influenza NS1 Protein Function | Potency, µM (highest dose often 46.1 µM), for the others: top-dose activity, positive = more growth | 270,000 compounds, 0.4% hits; also: potency is read from the fitted curve at half-maximal effect; actives are rising curves; nearly all actives have a fitted effect of over 50% in size
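S. cerevisiae expressing influenza A NS1, grown in glucose, washed, then diluted 1:100 into pH 6.0 -URA galactose medium with 23 nl compound. Growth recovery read as OD600; NS1-free strain serves as control.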
LmPK inhibitor: qHTS Assay for Inhibitors of Leishmania Mexicana Pyruvate Kinase (LmPK); Potency, µM (titrated, usually from 57.5 µM), without a hit: top-dose activity change, negative = inhibition, hits mostly inhibitors; Q27686; 290,000 compounds, 0.37% hits; AID 1721, 2009; purified LmPK, Kinase-Glo ATP luminescence, 1 h; active = well fitted curve in the direction sought with a large enough effect; inconclusive = small, poorly fitted or top-dose-only effect, or another doubt; inactive = no such curve, though single readings can be large; an effect the other way counts as inactive or inconclusive; also: potency is read from the fitted curve at half-maximal effect; % is scaled to controls: 0 for no effect and ±100 for the full control effect
Target sequence (Q27686 whole entry, looked up): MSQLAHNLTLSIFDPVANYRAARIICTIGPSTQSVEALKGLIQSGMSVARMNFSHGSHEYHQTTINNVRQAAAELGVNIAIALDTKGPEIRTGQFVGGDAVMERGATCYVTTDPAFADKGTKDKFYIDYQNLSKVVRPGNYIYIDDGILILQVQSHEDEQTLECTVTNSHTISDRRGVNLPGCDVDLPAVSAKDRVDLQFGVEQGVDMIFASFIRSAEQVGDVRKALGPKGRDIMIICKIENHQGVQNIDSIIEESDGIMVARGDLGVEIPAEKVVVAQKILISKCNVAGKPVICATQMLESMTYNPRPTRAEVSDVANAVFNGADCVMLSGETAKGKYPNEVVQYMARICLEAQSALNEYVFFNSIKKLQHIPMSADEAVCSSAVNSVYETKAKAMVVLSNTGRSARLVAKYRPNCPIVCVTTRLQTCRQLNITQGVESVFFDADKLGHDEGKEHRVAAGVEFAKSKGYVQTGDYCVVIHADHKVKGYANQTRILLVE
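Pyruvate kinase activity monitored as ATP production (luciferase luminescence). Conditions: 0.1 nM enzyme, 0.5 mM PEP, 0.1 mM ADP, 1 h, RT; normalized against uninhibited and no-enzyme wells.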
Tb PYK inh: qHTS of Trypanosoma Brucei Inhibitors; Potency, µM (titrated, usually from 76.8 µM), inactives show at the top dose activity, negative = inhibition, hits mostly inhibitors; AID 624173, 2012; 410,000 compounds, 0.12% hits; pyruvate kinase (Trypanosoma brucei), Q57TT1; TbPYK enzyme, Kinase-Glo Plus ATP luminescence, 45 min; active = well fitted curve in the direction sought with a large enough effect; inconclusive = small, poorly fitted or top-dose-only effect, or another doubt; inactive = no such curve, though single readings can be large; an effect the other way counts as inactive or inconclusive; also: potency is read from the fitted curve at half-maximal effect; % is scaled to controls: 0 for no effect and ±100 for the full control effect; nearly all actives have a fitted effect of over 50% in size
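Readout: single end-point luminescence (Kinase-Glo Plus, 10 min). Reaction conditions were TbPYK/substrate plus 130 uM ADP, 45 min at RT, pH 7.2 TEA buffer. No-enzyme wells served as controls, and data were normalized before concentration-response fitting.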
Cycloheximide cs: Cycloheximide Counterscreen for Small Molecule Inhibitors of Shiga Toxin; max response, %; cell reporter, cycloheximide protein synthesis inhibition counterscreen; 300,000 compounds, 12% hits; in the data active = max response mostly above about 13%, no sharp cut-off; inactive = mostly below about 14%; also: read at 38.3 µM for the half of the compounds with a filed dose; 0% is about no effect
Starred values were filed as active, the others as inactive; ? = inconclusive; · = not tested or not shown; + = active, no number. Unless noted, calls follow the shape of the full dose curve.

SMILES | SARS PLP yeast | Shiga inhibitor | NS1 inh | LmPK inhibitor | Tb PYK inh | Cycloheximide cs
O=C(N/N=C1\CCCc2ccccc21)c1ccc([N+](=O)[O-])cc1 | -10% | 39 | -7% | 6% | 1% | 11
Cc1csc(NC(=O)c2ccc(C)o2)n1 | -17% | + | 8% | -28% | -3% | 59*
CC(C)(C)C(=O)N1CCN(c2nc3c(F)cccc3s2)CC1 | · | · | · | · | -16% | ·
Cc1cc(C)cc(NC(=S)NCc2cccs2)c1 | -26% | 26* | 3% | 3% | -15% | -2
N/C(=N\OC(=O)Cc1ccccc1)c1cccc(Br)c1 | -1% | 48* | -6% | -1% | -9% | 11
CCOC(=O)C1(Cc2ccccc2C)CCCN(C(=O)CCC(=O)OC)C1 (centres undefined) | 2% | 11 | 17% | 1% | 7% | -2
CC(=O)NC(=S)Nc1cccc2ccc(C)nc12 | 8% | -3 | 0% | 3% | 0% | -3
COc1cc(OC)c(NC(=O)N2CCOCC2)cc1Cl | -8% | -7 | 2% | -6% | -6% | -3
COC(=O)c1ccc(COc2ccc(NC(C)=O)cc2)o1 | 0% | 16 | -1% | -13% | -2% | -1
COc1cccc(-n2nnc(-c3nc(-c4cccs4)no3)c2N)c1 | · | · | · | · | -4% | ·
Cc1ccccc1Nc1ncnc2c1cnn2-c1ccccc1 | -16% | 70* | -139% | 7% | -5% | 48*
CCc1ccc([C@@H]2CC=C(C(=O)O)[C@H](c3ccc(C(C)(C)C)cc3)N2S(=O)(=O)c2ccc(C)cc2)cc1 | 0% | · | · | · | -8% | ·
O=c1c2ccccc2[nH]c(=S)n1-c1cccnc1 | 1% | -7 | 6% | 5% | 7% | 8
O=Cc1ccccc1OCCOc1ccc([N+](=O)[O-])cc1 | -9% | 43 | · | 1% | -6% | 26*
CC1(C)CC(=O)C(Sc2ccccc2[N+](=O)[O-])=C(O)C1 | 11% | -4 | 15% | 3% | 4% | -2
Cc1ccc(-c2cc(C(=O)Nc3ccc(S(=O)(=O)Nc4nccs4)cc3)c3ccccc3n2)c(C)c1 | 0% | -16 | 18% | -2% | -15% | -3
O=C(CCN1CCc2ccccc2C1)c1ccc2c(c1)OCCO2 | -36% | 95* | -57% | 5% | -24% | 51*
CCOC(=O)CC(=O)CSc1nnc2sc3ccccc3n12 | -4% | 0 | 23% | -4% | 4% | 4
Cc1c(C(=O)O)sc(=S)n1-c1ccc(Cl)cc1 | 1% | -3 | 13% | 3% | 2% | 0
CCCCOc1ccc(/C=N/NC(=O)c2csc(C)c2C)cc1 | -5% | 24 | 2% | 4% | -13% | 9
O=[N+]([O-])c1cccc(-c2nnc(-c3ccccc3)o2)c1 | 0% | 67* | -5% | -10% | -24% | 45*
CCOc1ccccc1C(=O)OCC(=O)NCC1CCCCC1 | 0% | · | · | · | -4% | ·
COc1cc(Cl)ccc1OCc1cc(C(=O)N2C[C@]3(C)C[C@H]2CC(C)(C)C3)no1 | -12% | 111* | 11% | -3% | 2% | 72*
CC(C)(C)NC(=O)C1(C)CCC(=O)N1CC(F)(F)F (centres undefined) | · | · | · | · | 3% | ·
O=C(NCc1ccco1)c1ccc(N2CCOCC2)c([N+](=O)[O-])c1 | 0% | -8 | 4% | 0% | 1% | -1
SMILES | SARS PLP yeast | Shiga inhibitor | NS1 inh | LmPK inhibitor | Tb PYK inh | Cycloheximide cs
CCc1ccc(N(CC)C(=O)Cn2nc(Cc3cccnc3)c3ccccc3c2=O)cc1 | · | · | · | · | 4% | ·
CCCc1cc(C(=O)N(C)CC(=O)Nc2ccc(OCC)c(OCC)c2)sc1C | -4% | · | · | · | 3% | ·
O=C(NN(Cc1ccccc1)Cc1ccccc1)c1ccccc1 | · | · | · | · | 3% | ·
O=C(O)c1ccccc1CSc1nc2ccccc2o1 | -11% | 67* | -73% | -19% | -9% | 35*
COc1cccc2cc(/C(=N/O)c3ccccc3)oc12 | -3% | 33 | -4% | 0% | 3% | 26*
O=C(O)Cc1sc(N/N=C\c2ccccc2)nc1-c1ccccc1 | -26% | 58* | ? | -9% | -21% | 53*
CCOc1ccc(NC(=O)C(C)Sc2nccn2C)cc1 (centres undefined) | -1% | 9 | -16% | -1% | -1% | 17*
Cc1ccc(CCC(=O)Nc2ccc(C)c(C)c2)o1 | -4% | 17 | -29% | 0% | -10% | 19*
COc1cccc(C2CC(=O)Nc3c2c(=O)n(C)c2nc4ccccc4n32)c1OC (centres undefined) | · | · | · | · | -6% | ·
O=C(O)c1cccc(NN=C2c3ccccc3-c3ccccc32)c1 | -31% | 84* | · | 4% | 0% | 42*
CCOc1ccc(NC(=O)c2ccc(NCC(=O)N3CCCCCC3)cc2)cc1 | -6% | 38 | · | -15% | -9% | 27*
CC1CCCC(C)N1/N=C/c1cc(Br)c(O)c(Br)c1 (centres undefined) | 10% | 2 | -31% | -5% | · | -4
CS(=O)(=O)N1CCc2cc(C(=O)Nc3ccccc3Cl)ccc21 | -20% | 37 | -26% | -5% | 7% | 27*
COc1ccc(N2C(=O)NC(=O)/C(=C/c3ccc4c(c3)Cc3ccccc3-4)C2=O)cc1 | -9% | 34 | · | -4% | · | 29*
COCCn1c(=O)c(-c2cn(C)c3ccccc23)nc2cnc(Oc3ccc(OC)cc3)nc21 | · | · | · | · | -1% | ·
Cc1cc(NC(=O)c2ccc(C)c([N+](=O)[O-])c2)no1 | 2% | 32* | · | -3% | -8% | 31
CCN(CC)CCCNC(=S)Nc1ccc(Br)cc1 | -3% | 102* | -5% | -3% | -3% | 44*
CCN(CC)C(=O)c1ccccc1NC(=O)c1cccc(S(=O)(=O)N(CC)CC)c1 | -6% | -10 | -6% | -1% | 4% | -3
Cc1c(C(=O)N(C)c2ccc(Cl)cc2)cnn1-c1ccccc1 | 1% | · | -12% | -1% | 2% | 50*
C/C(=N\NC(=O)c1cc(C)nc2ccccc12)c1cccs1 | 1% | -4 | 1% | 2% | -1% | -1
OCCNc1ncnc2c1ncn2[C@H]1CN(Cc2ccc(Cl)cc2)C[C@@H](CO)O1 | · | · | · | · | -3% | ·
COc1ccc(/C=C/c2c([N+](=O)[O-])c(=O)n(C)c(=O)n2C)c(OC)c1OC | 0% | -5 | · | 4% | -7% | -2
Fc1ccccc1-c1cc2ncccc2cn1 | 0% | · | · | · | -10% | ·
Cc1nc(N)nc(Nc2ccc(Cl)cc2)c1Br | -8% | 43* | -76% | 3% | -4% | 34*
Cc1cc(C)c(NC(=O)NC(=O)c2cccc(F)c2)c(C)n1 | 7% | 37 | -3% | -2% | 7% | 15*
